In PubChem BioAssay:
Active and inactive are the calls of the source.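 The calls were made as follows: active = at least 20% inhibition of 6-phosphogluconate dehydrogenase activity; inactive = the rest.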 Where a SMILES comes first, the peptide text is derived from it.

What follows are molecules tested against 6-phosphogluconate dehydrogenase, decarboxylating (Homo sapiens) (UniProt P52209) (assay: 6PGD enzyme inhibitors, primary screen, biochemical, human, recombinant enzyme, NADPH absorbance (AID 1159550)). Conditions: recombinant 6PGD, NADPH absorbance 341 nm; at 10 µM; stronger effect = higher value.
Sequence of 6-phosphogluconate dehydrogenase, decarboxylating (Homo sapiens) (P52209 whole entry, looked up): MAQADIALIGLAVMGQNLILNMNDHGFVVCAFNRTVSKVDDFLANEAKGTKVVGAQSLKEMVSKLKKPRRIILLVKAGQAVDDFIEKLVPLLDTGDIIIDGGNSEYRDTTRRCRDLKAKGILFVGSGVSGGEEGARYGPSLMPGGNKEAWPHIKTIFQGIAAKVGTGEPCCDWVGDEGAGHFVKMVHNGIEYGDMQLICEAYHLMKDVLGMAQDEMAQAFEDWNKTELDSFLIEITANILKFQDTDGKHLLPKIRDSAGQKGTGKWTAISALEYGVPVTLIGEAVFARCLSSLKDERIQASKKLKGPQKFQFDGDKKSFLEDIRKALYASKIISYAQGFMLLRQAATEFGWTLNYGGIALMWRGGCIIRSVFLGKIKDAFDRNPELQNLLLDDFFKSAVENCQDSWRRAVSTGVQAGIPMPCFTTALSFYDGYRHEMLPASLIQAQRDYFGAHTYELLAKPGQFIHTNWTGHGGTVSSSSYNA

inhibition, inactive:
CC1OC(OC2C(Oc3cc(O)c4c(=O)cc(-c5ccc(O)cc5)oc4c3)OC(CO)C(O)C2O)C(O)C(O)C1O (stereo unspecified) -11.1%
CC(C)C(N)C(=O)NC(Cc1c[nH]c2ccccc12)C(=O)O (stereo unspecified) 4.18%
CC(C)CCC[C@@H](C)[C@H]1CC[C@H]2[C@@H]3CC[C@H]4CCCC[C@]4(C)[C@H]3CC[C@]12C 11.6%
Oc1ccc2c(c1)OC[C@H]1c3cc4c(cc3O[C@@H]21)OCO4 -3%
COc1ccc2c(c1)[C@@]1(C)CCC(=O)C[C@@H]1CC2 3.57%
C/C=C(/C)C(=O)O[C@H]1Cc2c(ccc3ccc(=O)oc23)OC1(C)C 9.34%
CS(C)(=O)=O 0.728%
CC1(C)C(=O)C2OC2C2(C)C1CC(=O)C1(C)C2CCC2(C)C(c3ccoc3)OC(=O)C3OC321 (stereo unspecified) 2.22%
CC(=O)OC1CCC2(C)C3=C(CC[C@H]2C1(C)C)[C@@]1(C)CC[C@@H]([C@@H](C)CCC=C(C)C)[C@]1(C)CC3 (stereo partly specified) -9.29%
COc1ccc2c(=O)cc(-c3ccccc3OC)oc2c1 3.35%
Cc1cc(=O)c2c(O)c(C)c(O)cc2o1 15%
CC(C)CC(NC(=O)CN)C(=O)NC(Cc1ccccc1)C(=O)O (stereo not drawn) (H-Gly-Leu-Phe-OH; configuration not given here) 6.11%
CN1c2ccccc2C(=O)N2CCc3c([nH]c4ccc(O)cc34)[C@H]21 3.55%
CC(=O)OCC(=O)[C@@]1(O)CC[C@H]2[C@@H]3CC[C@@H]4C[C@H](OC(C)=O)CC[C@]4(C)[C@H]3C(=O)C[C@@]21C 4.42%
CC1OC(OC2C(O)COC(OC3C(C)OC(OC4C(OC(=O)C56CCC(C)(C)CC5C5=CCC7C8(C)CCC(OC9OC(CO)C(O)C(O)C9O)C(C)(C)C8CCC7(C)C5(C)CC6O)OCC(O)C4O)C(O)C3O)C2O)C(O)C(O)C1O (stereo unspecified) -33.1%
CC(=O)Oc1cc2c(c(C)c1OC(C)=O)CC1OC13[C@@]2(C)CC[C@@]1(C)C2C[C@](C)(C(=O)O)CC[C@]2(C)CC[C@]31C (stereo partly specified) 2.26%
NCCCC[C@H](N)C(=O)N[C@@H](Cc1ccccc1)C(=O)N[C@@H](Cc1ccc(O)cc1)C(=O)O (H-Lys-Phe-Tyr-OH) 6.75%
C[C@H](CCC(=O)O)[C@H]1CC[C@H]2[C@@H]3C=C[C@@H]4C[C@H](O)CC[C@]4(C)[C@H]3CC[C@]12C 3.87%
CC(=O)OCC(=O)[C@@]1(O)CC[C@H]2[C@@H]3CC[C@@H]4C[C@H](O)CC[C@]4(C)[C@H]3C(=O)C[C@@]21C -7.21%
CC(=O)O[C@@H]1CC2C(C)(C)[C@H](O)C[C@H](O)[C@]2(C)C2CC[C@@]3(C)C(=CC(=O)O[C@H]3c3ccoc3)[C@@]21C (stereo partly specified) 13.2%
CCOc1ccc(C(=O)c2cc(O)c(OC)c(OC)c2O)cc1 0.271%
CCCCC(CC)COC(=O)COc1cc(Cl)c(Cl)cc1Cl (stereo unspecified) 4.06%
COc1c(C(C)C)oc2cc3oc(=O)ccc3cc12 2.98%
C[C@H]1O[C@H]1P(=O)(O)O 6.14%
Oc1cc(O)c2c(c1)O[C@H](c1cc(O)c(O)c(O)c1)[C@H](O)[C@H]2c1c(O)cc(O)c2c1O[C@H](c1cc(O)c(O)c(O)c1)[C@H](O)[C@H]2c1c(O)cc(O)c2c1O[C@H](c1cc(O)c(O)c(O)c1)[C@H](O)C2 11.5%
COc1c(Cl)c(C)c2c(c1Cl)OC(=O)c1c(C)c(Cl)c(OC)c(Cl)c1O2 -8.06%
CC1(C)CCC2(C(=O)O)C(O)CC3(C)C(=CCC4C5(C)CCC(O)C(C)(C)C5CCC43C)C2C1 (stereo unspecified) -10.1%
COc1c(-c2ccccc2)oc2c(OC)cccc2c1=O -9.55%
COc1cc(O)c2c(=O)cc(-c3ccc(O)cc3)oc2c1 6.18%
CC1(C)CCC2(C(=O)O)CCC3(C)C(=CCC4C5(C)CCC(O)C(C)(C)C5CCC43C)C2C1 (stereo unspecified) 0.817%
NC[C@@H]1OC(O[C@@H]2[C@@H](O)[C@H](O[C@H]3[C@@H](O)[C@H](N)C[C@H](N)[C@H]3O[C@H]3O[C@H](CN)[C@H](O)[C@H](O)[C@H]3N)O[C@@H]2CO)[C@H](N)[C@@H](O)[C@H]1O (stereo partly specified) -6.73%
